Test results as given in PubChem BioAssay (Tox21).
Values joined by “and” are separate entries in the source; they are usually repeats but may differ in a detail not shown here. Equal values may be shown once. Inconclusive results are not listed. A call without a number means that no potency is given here. Active and inactive are the calls of the source. The call rests on the fitted dose curve; in most records, active means well fitted cell-killing curve with a large enough effect in the repeat runs; inconclusive means weak or mixed curves; inactive means no such curve, though single readings can be large or run the other way.

experiment: qHTS assay to identify small molecule agonists of the peroxisome proliferator-activated receptor delta (PPARd) signaling pathway - cell viability counter screen (AID 743211); settings: PPARd-bla HEK293H viability, CellTiter-Glo luminescence, 17 h; series mostly up to 62.6 µM; further: nearly all actives have a fitted effect of over 55% in size
From the text: U.S. Tox21 Program National Center for Advancing Translational Sciences [NCATS] NIH Chemical Genomics Center [NCGC] U.S. Environmental Protection Agency [EPA] National Institutes of Environmental Health Sciences [NIEHS] National Toxicology Program [NTP] U.S. Food and Drug Administration [FDA] Tox21 Assay Overview: The peroxisome proliferator-activated receptors (PPARs) are lipid-activated transcription factors of the nuclear receptor superfamily with three distinct subtypes namely PPAR alpha, PPAR delta (PPARd) and PPAR gamma. All these subtypes heterodimerizes with Retinoid X receptor (RXR) and have different physiological functions. […] To identify the compounds that activate PPAR-delta signaling, GeneBLAzer PPAR delta UAS-bla HEK293H cell line (Invitrogen, Carlsbad, CA, USA) containing a beta-lactamase reporter gene under the control of an Upstream Activator Sequence (UAS) was used to screen the Tox21 compound library. The cytotoxicity of the Tox21 compound library against the PPARd-bla cell line was tested in parallel by measuring the cell viability using CellTiter-Glo assay (Promega, Madison, WI) in the same wells.
Tox21 Assay Protocol Summary: PPARd-bla cells were dispensed at 3000 cells/6uL/well in 1536-well black wall/clear bottom plates using a Multidrop Combi (Thermo Fisher Scientific, Waltham, MA) dispenser. After the assay plates were incubated at 37 C and 5% CO2 for 5 h, 23 nL of compounds dissolved in DMSO, positive controls or DMSO only was transferred to the assay plate by a Pintool station (Kalypsys, San Diego, CA). The assay plates were incubated at 37C for 17 h. After 1 uL of LiveBLAzerTM B/G FRET substrate was added using a Bioraptr Flying Reagent Dispenser (FRD) workstation (Beckman Coulter, Indianapolis, IN, USA), the plates were incubated at room temperature for 2 h, and fluorescence intensity was measured by an Envision plate reader (PerkinElmer, Shelton, CT). For cell viability readout that measures cytotoxicity, 3 ul/well of CellTiter-Glo reagent was added into the assay plates using a Bioraptr FRD. After 30 min incubation at room temperature, the luminescence intensity in the plates was measured using a ViewLux plate reader (PerkinElmer).
Potency means the concentration at half of the fitted maximal effect.

Row | SMILES | Potency
1 | CC(O)C(=O)[O][Hg][c]1ccccc1 (stereo not given) | 1.38 µM (active)
2 | Nc1cc(Cl)ccc1Cl | inactive
3 | CCCCc1ccccc1 | inactive
4 | [Cl][Hg][c]1ccccc1 | 0.977 µM (active)
5 | [Cl-].[Cl-].[Sn+2] | inactive
6 | CC[N+]1(CC)CCC(OC(=O)C(O)(c2ccccc2)c2ccccc2)C1 (stereo not given) | inactive
7 | O=C(NC(=O)c1c(F)cccc1F)Nc1ccc(Oc2ccc(C(F)(F)F)cc2Cl)cc1F | inactive
8 | CC(C)[C@@H](Nc1ccc(C(F)(F)F)cc1Cl)C(=O)OC(C#N)c1cccc(Oc2ccccc2)c1 (stereo not given in full) | inactive
9 | c1ccc(N=NNc2ccccc2)cc1 | 56.8 µM (active)
10 | BrCC(Br)(Br)Br | inactive
11 | CCn1cc[n+](C)c1 (tested in a mixture with another compound) | inactive
12 | CNC(C)(C)Cc1ccccc1 | inactive
13 | CC(C)C(Br)C(=O)NC(N)=O (stereo not given) | inactive
14 | CCN(CC)C(=S)S | 13.9 µM (active) and 3.87 µM (active) and 4.9 µM (active)
15 | CCOC(=O)CCN(SN(C)C(=O)Oc1cccc2c1OC(C)(C)C2)C(C)C | inactive
16 | CC(=O)[O][Sn]([c]1ccccc1)([c]1ccccc1)[c]1ccccc1 | 0.0977 µM (active)
17 | CN(C)C(=S)SSC(=S)N(C)C | 76.5 nM (active) and 38.9 nM (active) and 188 nM (active)
18 | CN1C2CCC(C)(C)C1CC(OC(=O)C(O)(c1cccs1)c1cccs1)C2 (stereo not given) | inactive
19 | Brc1ccc(Oc2ccc(Br)cc2Br)c(Br)c1 | 43.7 µM (active)
20 | CC(=O)O.CC(=O)O.CC(=O)O.CC(=O)O.CC(=O)O.CC(=O)O.CC(=O)O.O.O.[Cr].[Cr].[Cr] | inactive

Row | SMILES | Potency
21 | C[C@]12C/C(=C/O)C(=O)C[C@@H]1CC[C@@H]1[C@@H]2CC[C@@]2(C)[C@H]1CC[C@]2(C)O | 49.4 µM (active)
22 | CCCCn1cc[n+](C)c1 (tested in a mixture with another compound) | inactive
23 | CCC(C)Br (stereo not given) | inactive
24 | O=C(O)CCCCCCNC1c2ccccc2CCc2ccccc21 | inactive
25 | Oc1ccc(Cl)c(Cl)c1 | inactive
26 | O=C1C(Cl)=C(Cl)C(=O)C(Cl)=C1Cl | 15.5 µM (active)
27 | C[C@]12CC[C@H]3[C@@H](CCC4=CC(=O)CC[C@@H]43)[C@@H]1CC[C@@H]2OC(=O)CCc1ccco1 | 26.6 µM (active)
28 | C=CCBr | inactive
29 | CN1[C@@H]2CC[C@H]1CC(O)C2 (stereo not given in full) | inactive
30 | Oc1cccc(Cl)c1Cl | inactive
31 | CCCC[N+]1(C)CCCC1 (tested in a mixture with another compound) | inactive
32 | CC(C)C(Nc1ccc(C(F)(F)F)cc1Cl)C(=O)OC(C#N)c1cccc(Oc2ccccc2)c1 (stereo not given) | inactive
33 | Nc1nc(N)nc(Cl)n1 | inactive
34 | O=NN(CCO)CCO | inactive
35 | S=C=Nc1ccccc1 | inactive
36 | [O]=[Cr][O][Cr]=[O] | inactive
37 | C=Cc1cccc(CCl)c1 | inactive
38 | ClSC(Cl)(Cl)Cl | inactive
39 | O=P(Cl)(Cl)Cl | inactive
40 | CSC(C)(C)/C=N/O | inactive
